This is a sample that favours compounds with a hit; in the whole collection about 4.8% have one here.
ssDAF12 agonist: S. stercoralis DAF-12 nuclear receptor activators, primary screen, cell-based, luminescence, HEK293, GRIP1 co-expression, lit1-tk-luc. Nuclear hormone receptor DAF-12 (Strongyloides stercoralis). HEK293 ssDAF-12/GRIP1 lit1-tk-luc reporter; % of 3 µM dafachronic acid response. activation, % at 6.8 µM. hit rate 1% among 370,000. AID 652126, 2013;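 active = activation above the mean over all tested compounds plus 3 SD, cut at about 0.9% in these data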
SMARCA2 activ: SMARCA2 (BRM) function activators, primary screen, cell-based, luminescence, high throughput; activation, % at 9.1 µM; hit rate 1% among 370,000; AID 652017, 2013; MG213 cells, MMTV-luciferase reporter, dexamethasone, overnight; in the data active = activation above about 7.8%
hcDAF12 agonist: H. contortus DAF-12 nuclear receptor activators, primary screen, cell-based, luminescence, HEK293, lit1-tk-luc reporter; HEK293 hcDAF-12 lit1-tk-luc reporter; 0% DMSO, 100% Δ7-dafachronic acid; activation, % at 6.8 µM; hit rate 1.4% among 370,000; AID 652067, 2013;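 active = activation above the mean of all tested compounds plus 3 SD, cut at about 5.5% in these data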
DAX1 inh-1: DAX1 (NR0B1) inhibitors on StAR promoter, primary screen, cell-based, luminescence, SF-1 (NR5A1), full-length DAX-1 | inhibition, % at 6.8 µM | HEK293T StAR-luciferase reporter, SF-1/DAX-1 repression relief | AID 652010, 2013 | hit rate 1.1% among 370,000;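 active = inhibition above the mean over all tested compounds plus 3 SD, cut at about 3.6% in these data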;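 note: higher inhibition means more luminescence from relief of DAX-1 repression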
DAX1 inh-2: DAX1 (NR0B1) inhibitors, primary screen, cell-based, HEK293, Gal4-DAX1, luciferase luminescence; Nuclear receptor subfamily 0 group B member 1 (Homo sapiens), P51843; HEK293 Gal4-DAX1 luciferase reporter; inhibition, % at 6.75 µM; hit rate 0.99% among 340,000; AID 504766, 2011;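 active = inhibition above the mean over all tested compounds plus 3 SD, cut at about 4.2% in these data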;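 note: inhibition shows as a rise in luminescence from relieved DAX1 repression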
Target sequence (P51843 207-470 limits assumed): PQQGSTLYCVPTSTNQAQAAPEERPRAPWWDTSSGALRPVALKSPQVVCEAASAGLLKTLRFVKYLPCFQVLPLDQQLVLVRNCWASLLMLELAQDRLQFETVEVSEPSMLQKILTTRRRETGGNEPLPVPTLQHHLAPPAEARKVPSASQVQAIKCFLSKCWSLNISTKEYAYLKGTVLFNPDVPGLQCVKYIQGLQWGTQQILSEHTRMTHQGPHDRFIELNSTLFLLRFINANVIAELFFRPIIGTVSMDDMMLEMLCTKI
hgDAF-12 ag: H. glycines DAF-12 receptor agonists, primary screen, cell-based, luminescence, HEK293, GAL4 fusion, UAS-luciferase | Nuclear hormone receptor DAF-12 (Heterodera glycines), GAL4 fusion | HEK293 GAL4-hgDAF12 UAS-luciferase reporter, agonist luminescence; normalized to butyrate control | activation, % at 6.8 µM | hit rate 1.8% among 370,000 | AID 687014, 2013;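 active = activation above a cutoff set at the mean of all screened compounds plus 3 SD, cut at about 10% in these data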
hgDAF12 conf: H. glycines DAF-12 receptor agonists, confirmation, cell-based, luminescence, HEK293, GAL4-LBD fusion; shares compounds with hgDAF-12 ag; HEK293 GAL4-hgDAF12 luciferase reporter, agonist mode; percent of butyrate response; activation, % at 6.8 µM; hit rate 80% among 3,300; AID 743050, 2013;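 active = mean activation over triplicate wells above the hit cutoff derived from the earlier primary screen, cut at about 11% in these data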
LXRb DAF12 ctr: LXR agonists, Gal4 luciferase reporter, confirmation, counter-screen for hgDAF-12 agonist project, cell-based, luminescence, HEK293, H. glycines campaign; shares compounds with hgDAF-12 ag; 24 h; activation, % at 6.8 µM; 3,300 tested, under 10 active;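 active = mean activation of the triplicate above a set limit carried over from the primary screen, none filed active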
Target sequence (P55055 whole entry, looked up, the tested form may be a part): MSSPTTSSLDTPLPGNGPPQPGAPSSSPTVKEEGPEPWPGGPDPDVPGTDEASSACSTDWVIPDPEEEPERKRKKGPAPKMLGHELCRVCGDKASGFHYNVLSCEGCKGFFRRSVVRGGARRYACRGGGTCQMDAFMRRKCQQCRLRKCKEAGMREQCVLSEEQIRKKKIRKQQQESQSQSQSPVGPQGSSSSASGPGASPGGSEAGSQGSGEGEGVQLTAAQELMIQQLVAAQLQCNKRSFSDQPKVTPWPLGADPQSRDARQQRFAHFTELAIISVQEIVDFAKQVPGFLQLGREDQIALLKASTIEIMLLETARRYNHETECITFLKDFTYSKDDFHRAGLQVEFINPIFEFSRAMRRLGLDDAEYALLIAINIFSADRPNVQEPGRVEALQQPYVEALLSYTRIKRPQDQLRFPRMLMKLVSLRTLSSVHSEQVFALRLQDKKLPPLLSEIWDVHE
Large screens that a line does not name were inactive (follow-up assays come after a bar, where shown).

CCNC(=S)Nc1cccc(NC(=O)c2ccccc2O)c1	none
CC(/C=C/c1ccc(OCc2ccccc2)cc1)=N\O	hcDAF12 agonist 6.1, hgDAF-12 ag 14 | hgDAF12 conf 13 | LXRb DAF12 ctr inactive
O=C(Nc1ccc(F)c(Cl)c1)c1nsc(Cl)c1Cl	hgDAF-12 ag 13 | hgDAF12 conf 16 | LXRb DAF12 ctr inactive
CC(=O)Nc1ccc(/C(N=Nc2ccccc2)=N/N=C(N)N)cc1	ssDAF12 agonist 1.6, DAX1 inh-2 4.5, hgDAF-12 ag 13.4 | hgDAF12 conf 16.1 | LXRb DAF12 ctr inactive
CN(C)c1ccc(-c2nn3c(-c4ccco4)nnc3s2)cc1	none (no result: DAX1 inh-2)
O=C(N/N=C/C(Br)=C/c1ccccc1)c1cccs1	DAX1 inh-2 4.5, hgDAF-12 ag 24 | hgDAF12 conf 15 | LXRb DAF12 ctr inactive
COc1cc(C)ccc1OCc1cc(C(=O)N(Cc2nccn2C)C(C)C)no1	DAX1 inh-1 3.7, hgDAF-12 ag 18 | hgDAF12 conf 13 | LXRb DAF12 ctr inactive
CN1CCSc2ccc(C(=O)Nc3ccc(Cl)cc3)cc21	DAX1 inh-2 7.0, hgDAF-12 ag 17.9 | hgDAF12 conf 17.1 | LXRb DAF12 ctr inactive
O=c1c2ccccc2nnn1COc1cccc(Cl)c1	hgDAF-12 ag 13 | hgDAF12 conf inactive | LXRb DAF12 ctr inactive
COc1ccc(/C=C2\CC3(OC(=O)c4ccccc4)CCCN2C3)cc1 (stereo unspecified)	none (no result: DAX1 inh-2)
CC(=O)Nc1ccc(CN(C)c2c(C)nc3ccc(C(=O)N4CCN(C(=O)c5ccco5)CC4)cn23)cc1	none (no result: DAX1 inh-2)
C=CCn1c(=O)c2ccccc2n2c(SCC(=O)O)nnc12	none
CCOC(=O)CSc1nc(-c2ccncc2)ccc1C#N	ssDAF12 agonist 0.9, hgDAF-12 ag 17 | hgDAF12 conf 16 | LXRb DAF12 ctr inactive
Cc1cccc(-c2cccc3c4c([nH]c23)[C@@H]2C[C@H](N(C)C(=O)c3cccc(Cl)c3)[C@H]([C@H](C)O)CN2CC4)c1	none (no result: DAX1 inh-2)
Cc1csc(NC(=O)CSc2nsc(SCC(=O)Nc3nc(C)cs3)c2C#N)n1	hgDAF-12 ag 18 | hgDAF12 conf 15 | LXRb DAF12 ctr inactive
COc1cccc(-n2cc(-c3ccc(F)cc3)[nH]c2=S)c1	hcDAF12 agonist 5.6, hgDAF-12 ag 20 | hgDAF12 conf 12 | LXRb DAF12 ctr inactive
O=S(=O)(c1ccc(NC(=S)Nc2ccc3c(c2)OCO3)cc1)N1CCOCC1	none
C=CCNCCCCOc1ccc(OCc2ccccc2)cc1	hgDAF-12 ag 15.2 | hgDAF12 conf 16.9 | LXRb DAF12 ctr inactive
C/C(=N\Nc1ccc([N+](=O)[O-])cc1)c1ccc(O)cc1	hgDAF-12 ag 16 (no result: DAX1 inh-2) | hgDAF12 conf inactive | LXRb DAF12 ctr inactive
C=CCNC(=O)Nc1ccc2c(c1)[C@]1(CC(=O)N(CC(C)C)C1c1ccccc1)C(=O)N2C (stereo partly specified)	none (no result: DAX1 inh-2)
Cc1ccc2nc(-c3ccccn3)c(Nc3ccccc3C)n2c1	none
CC1(C)CC(=O)N(CC(=O)N2CCN(Cc3ccccc3)CC2)c2ccccc2S1(=O)=O	none (no result: DAX1 inh-2)
COC(=O)c1sccc1NC(=O)C1C2C=CC(C2)C1C(=O)O (stereo unspecified)	none
Cc1cc(/C=N/NC(=O)c2cccs2)c(C)n1-c1cnccn1	DAX1 inh-1 3.9, hgDAF-12 ag 16 | hgDAF12 conf 15 | LXRb DAF12 ctr inactive
COCc1cc(N2CCN(C(=O)OC(C)(C)C)C[C@@H]2C)ccc1N1CC[C@@H](O)C1	none (no result: DAX1 inh-2)
Cc1oc(-c2ccoc2)nc1CN(CC1CCC(=O)N1)C(C)C (stereo unspecified)	none
Cc1ccc(NC(=O)CSCc2ccc(F)cc2)cc1	hgDAF-12 ag 14 | hgDAF12 conf inactive | LXRb DAF12 ctr inactive
c1c2c(cc3sc(N4CCOCC4)nc13)OCO2	hcDAF12 agonist 6.0, hgDAF-12 ag 16 | hgDAF12 conf 13 | LXRb DAF12 ctr inactive
COc1ccc(C2C(C(=O)Nc3cc(OC)ccc3OC)CCC(=O)N2c2ccc(OC)cc2)cc1 (stereo unspecified)	none (no result: DAX1 inh-2)
O=C(NCc1ccc(Cl)cc1)c1cnn2ccccc12	DAX1 inh-1 3.8, hgDAF-12 ag 18 | hgDAF12 conf 13 | LXRb DAF12 ctr inactive
COc1ccc(-c2cc(=Nc3c(C)n(C)n(-c4ccccc4)c3=O)c3ccccc3o2)cc1	hcDAF12 agonist 6.0, DAX1 inh-2 5.3, hgDAF-12 ag 19 | hgDAF12 conf 12 | LXRb DAF12 ctr inactive
COc1cc(/C=N/n2cnnc2)ccc1OCCOc1ccccc1	none
CC(=O)N1CC(C)Oc2ccc(S(=O)(=O)NC(CC(=O)O)c3ccc(C)cc3C)cc21 (stereo unspecified)	none
CN(C)S(=O)(=O)c1ccc2nc(NC(=O)c3cccs3)sc2c1	hcDAF12 agonist 5.6, DAX1 inh-1 3.8, hgDAF-12 ag 15 | hgDAF12 conf 19 | LXRb DAF12 ctr inactive
CC(C=NNc1ccc([N+](=O)[O-])cn1)=Cc1ccccc1	DAX1 inh-1 3.7, DAX1 inh-2 7.5, hgDAF-12 ag 17 | hgDAF12 conf 17 | LXRb DAF12 ctr inactive
Cn1c(-c2ccc(Br)o2)nc2ccccc21	ssDAF12 agonist 1.0, hcDAF12 agonist 5.8, DAX1 inh-1 3.7, hgDAF-12 ag 15.2 | hgDAF12 conf 14.8 | LXRb DAF12 ctr inactive
COc1ccccc1C(=O)O/N=C(\N)c1ccccc1Cl	hgDAF-12 ag 17 | hgDAF12 conf 11 | LXRb DAF12 ctr inactive
Cc1ccccc1S(=O)Cc1ccc(C(=O)NCCN2CCOCC2)o1 (stereo unspecified)	none
Clc1ccc2nc(CSCc3ccccc3)cn2c1	ssDAF12 agonist 0.9, DAX1 inh-1 4.0, hgDAF-12 ag 18.9 | hgDAF12 conf 14.2 | LXRb DAF12 ctr inactive
COC(=O)[C@]12C[C@H](CC(=O)N3CCCC3)C(=O)N(CCC3=CCCCC3)C1=C[C@H](C(C)C)O[C@@H]2C1CC1	none (no result: DAX1 inh-2)
Cc1cccc(NC(=O)c2cnc3sccn3c2=O)n1	none
